# According to publication PMC7862700, “An all-to-all approach to the identification of sequence-specific readers for epigenetic DNA modifications on cytosine”:
# Assays:
# Assay in all cases: DAPPL (digital affinity profiling via proximity ligation, sequencing); 10 mM Tris-HCl pH 7.5, 50 mM NaCl, 1 mM DTT, 4% glycerol, room temperature, 30 min; GST-TFs on glutathione beads, 16-mer random dsDNA library, 0.1% formaldehyde crosslink after washing; high values mean tight binding
# [1] = molecular target: T1, FEV (Homo sapiens, UniProt Q99581 1-238); conditions: protein: recombinant; tags: N-terminal GST; dsDNA, one strand shown
# T1 sequence: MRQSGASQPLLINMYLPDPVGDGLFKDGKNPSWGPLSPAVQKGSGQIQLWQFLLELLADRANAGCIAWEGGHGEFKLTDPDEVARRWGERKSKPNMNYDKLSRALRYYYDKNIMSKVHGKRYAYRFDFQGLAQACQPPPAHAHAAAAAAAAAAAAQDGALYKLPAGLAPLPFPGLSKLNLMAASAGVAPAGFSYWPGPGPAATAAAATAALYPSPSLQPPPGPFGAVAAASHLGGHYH
# Procedure, shortened: (§1)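 Binding signal is given per hexamer as its read frequency for a factor divided by its frequency in the tag-only sample. GST-fused human transcription factors were expressed in yeast, captured on glutathione beads, barcoded with DNA and pooled with that sample, then incubated with 200 nmole of a 16-mer random double-stranded DNA library in Tris/NaCl/DTT/glycerol buffer for 30 min at room temperature. The pools were then washed, crosslinked, proximity-ligated, amplified by PCR and sequenced on an Illumina NextSeq500.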
# [2] = molecular target: ETV5 (Homo sapiens, UniProt P41161 1-510); conditions: protein: recombinant; tags: N-terminal GST; dsDNA, one strand shown
# Sequence of ETV5 (P41161 whole entry): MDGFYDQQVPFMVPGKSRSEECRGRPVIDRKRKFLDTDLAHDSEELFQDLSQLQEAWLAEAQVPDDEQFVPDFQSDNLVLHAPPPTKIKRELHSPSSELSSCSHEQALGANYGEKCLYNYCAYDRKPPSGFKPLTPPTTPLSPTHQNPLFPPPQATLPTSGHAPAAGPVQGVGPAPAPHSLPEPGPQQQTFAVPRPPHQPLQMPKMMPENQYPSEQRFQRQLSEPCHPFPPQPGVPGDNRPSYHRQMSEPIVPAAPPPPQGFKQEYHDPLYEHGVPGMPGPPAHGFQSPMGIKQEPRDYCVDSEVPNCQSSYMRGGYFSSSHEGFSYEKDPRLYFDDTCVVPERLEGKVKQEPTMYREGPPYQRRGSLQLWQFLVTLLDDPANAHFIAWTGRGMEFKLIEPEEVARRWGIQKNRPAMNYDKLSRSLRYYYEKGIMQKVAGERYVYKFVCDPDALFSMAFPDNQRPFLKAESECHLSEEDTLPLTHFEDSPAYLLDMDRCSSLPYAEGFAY
# Procedure, shortened: as §1
# [3] = molecular target: HSF1 (Homo sapiens, UniProt Q00613 1-529); conditions: protein: recombinant; tags: N-terminal GST; chain copies: 3; dsDNA, one strand shown
# Sequence of HSF1 (Q00613 whole entry): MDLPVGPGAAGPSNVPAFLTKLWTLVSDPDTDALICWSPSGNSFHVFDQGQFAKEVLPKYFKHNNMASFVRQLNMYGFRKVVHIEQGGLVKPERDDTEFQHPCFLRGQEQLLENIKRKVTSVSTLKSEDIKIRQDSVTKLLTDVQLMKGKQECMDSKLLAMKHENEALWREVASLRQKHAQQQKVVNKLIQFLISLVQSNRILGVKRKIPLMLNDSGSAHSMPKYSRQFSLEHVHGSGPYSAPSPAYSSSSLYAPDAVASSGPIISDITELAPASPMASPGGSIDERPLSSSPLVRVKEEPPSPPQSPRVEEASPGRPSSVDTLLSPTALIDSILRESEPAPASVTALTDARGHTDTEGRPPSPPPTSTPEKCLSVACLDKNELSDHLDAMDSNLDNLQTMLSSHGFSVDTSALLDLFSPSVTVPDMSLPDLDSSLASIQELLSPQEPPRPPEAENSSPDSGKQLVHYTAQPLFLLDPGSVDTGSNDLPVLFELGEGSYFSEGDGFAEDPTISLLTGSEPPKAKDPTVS
# Procedure, shortened: as §1
# [4] = molecular target: T2, SPIC (Homo sapiens, UniProt Q8N5J4 1-248); conditions: protein: recombinant; tags: N-terminal GST; dsDNA, one strand shown
# T2 sequence: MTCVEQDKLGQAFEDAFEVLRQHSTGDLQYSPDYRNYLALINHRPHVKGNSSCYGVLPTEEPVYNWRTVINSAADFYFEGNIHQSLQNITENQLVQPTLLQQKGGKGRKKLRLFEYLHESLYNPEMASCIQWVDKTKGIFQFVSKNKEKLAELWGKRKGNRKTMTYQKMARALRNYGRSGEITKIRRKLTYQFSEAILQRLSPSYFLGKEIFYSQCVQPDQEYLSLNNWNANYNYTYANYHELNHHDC
# Procedure, shortened: as §1
# [5] = molecular target: ELF4 (Homo sapiens, UniProt Q99607 1-663); conditions: protein: recombinant; tags: N-terminal GST; dsDNA, one strand shown
# Sequence of ELF4 (Q99607 whole entry): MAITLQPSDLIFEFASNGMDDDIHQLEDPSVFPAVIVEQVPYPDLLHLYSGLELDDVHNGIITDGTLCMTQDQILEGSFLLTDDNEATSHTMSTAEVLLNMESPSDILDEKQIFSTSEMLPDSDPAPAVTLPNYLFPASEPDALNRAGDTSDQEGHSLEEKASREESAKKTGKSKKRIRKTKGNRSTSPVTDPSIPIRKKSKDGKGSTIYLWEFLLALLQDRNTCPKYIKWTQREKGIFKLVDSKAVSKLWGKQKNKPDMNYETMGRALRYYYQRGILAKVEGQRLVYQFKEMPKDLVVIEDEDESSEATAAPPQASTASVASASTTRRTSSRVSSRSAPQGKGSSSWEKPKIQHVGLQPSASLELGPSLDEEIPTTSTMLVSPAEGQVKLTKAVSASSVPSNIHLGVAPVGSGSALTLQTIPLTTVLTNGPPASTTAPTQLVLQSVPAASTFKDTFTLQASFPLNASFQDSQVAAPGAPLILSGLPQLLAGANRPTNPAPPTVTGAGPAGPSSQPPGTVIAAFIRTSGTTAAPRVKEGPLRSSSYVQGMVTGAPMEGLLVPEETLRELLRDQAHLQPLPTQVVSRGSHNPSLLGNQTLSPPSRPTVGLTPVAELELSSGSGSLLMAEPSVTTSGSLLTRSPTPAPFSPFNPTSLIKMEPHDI
# Procedure, shortened: as §1
# [6] = molecular target: T3, ELK4 (Homo sapiens, UniProt P28324-2 1-405); conditions: protein: recombinant; tags: N-terminal GST; dsDNA, one strand shown
# T3 sequence: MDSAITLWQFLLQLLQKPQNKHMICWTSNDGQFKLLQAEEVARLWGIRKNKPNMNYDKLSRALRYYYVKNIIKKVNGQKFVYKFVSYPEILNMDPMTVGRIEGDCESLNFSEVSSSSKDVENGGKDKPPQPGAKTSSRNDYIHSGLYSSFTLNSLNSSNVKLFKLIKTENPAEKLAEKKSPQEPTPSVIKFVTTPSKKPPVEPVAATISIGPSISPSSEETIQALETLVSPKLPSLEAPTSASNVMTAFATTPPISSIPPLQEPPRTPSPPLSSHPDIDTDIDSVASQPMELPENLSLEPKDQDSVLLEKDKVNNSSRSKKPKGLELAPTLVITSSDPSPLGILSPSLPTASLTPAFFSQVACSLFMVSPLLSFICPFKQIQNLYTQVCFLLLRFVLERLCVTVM
# Procedure, shortened: as §1
# [7] = molecular target: T4, ETV2 (Homo sapiens, UniProt O00321 1-342); conditions: protein: recombinant; tags: N-terminal GST; dsDNA, one strand shown
# T4 sequence: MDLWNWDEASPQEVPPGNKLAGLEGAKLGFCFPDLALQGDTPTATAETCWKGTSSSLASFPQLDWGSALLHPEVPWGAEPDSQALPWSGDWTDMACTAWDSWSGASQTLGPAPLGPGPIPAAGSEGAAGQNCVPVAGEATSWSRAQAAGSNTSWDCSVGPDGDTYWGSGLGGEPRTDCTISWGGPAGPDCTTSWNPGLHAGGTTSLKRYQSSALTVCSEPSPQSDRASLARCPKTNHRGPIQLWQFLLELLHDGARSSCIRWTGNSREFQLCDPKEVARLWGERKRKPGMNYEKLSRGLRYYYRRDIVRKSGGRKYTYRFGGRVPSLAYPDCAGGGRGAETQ
# Procedure, shortened: as §1
# [8] = molecular target: T5, ELF3 (Homo sapiens, UniProt P78545 1-371); conditions: protein: recombinant; tags: N-terminal GST; dsDNA, one strand shown
# T5 sequence: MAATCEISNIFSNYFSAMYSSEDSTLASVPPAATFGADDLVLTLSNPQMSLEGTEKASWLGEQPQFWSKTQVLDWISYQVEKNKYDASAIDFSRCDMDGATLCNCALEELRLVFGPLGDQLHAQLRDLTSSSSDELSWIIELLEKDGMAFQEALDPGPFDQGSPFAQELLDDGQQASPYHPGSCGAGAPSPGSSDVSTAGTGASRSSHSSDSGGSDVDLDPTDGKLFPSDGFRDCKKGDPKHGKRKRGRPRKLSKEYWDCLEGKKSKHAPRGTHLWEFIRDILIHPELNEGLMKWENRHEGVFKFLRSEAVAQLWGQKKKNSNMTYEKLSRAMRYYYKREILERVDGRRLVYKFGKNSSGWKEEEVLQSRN
# Procedure, shortened: as §1
# [9] = molecular target: CRX (Homo sapiens, UniProt O43186 1-299); conditions: protein: recombinant; tags: N-terminal GST; dsDNA, one strand shown
# Sequence of CRX (O43186 whole entry): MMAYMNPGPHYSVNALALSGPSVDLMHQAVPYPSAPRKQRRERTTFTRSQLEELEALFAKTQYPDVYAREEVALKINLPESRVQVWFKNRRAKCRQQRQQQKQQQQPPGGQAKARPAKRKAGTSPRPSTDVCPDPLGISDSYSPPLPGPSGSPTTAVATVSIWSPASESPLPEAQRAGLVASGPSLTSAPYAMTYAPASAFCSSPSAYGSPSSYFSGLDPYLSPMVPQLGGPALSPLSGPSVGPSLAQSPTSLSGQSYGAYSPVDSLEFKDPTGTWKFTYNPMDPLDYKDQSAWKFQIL
# Procedure, shortened: as §1
# [10] = molecular target: ETV1 (Homo sapiens, UniProt P50549 1-477); conditions: protein: recombinant; tags: N-terminal GST; dsDNA, one strand shown
# Sequence of ETV1 (P50549 whole entry): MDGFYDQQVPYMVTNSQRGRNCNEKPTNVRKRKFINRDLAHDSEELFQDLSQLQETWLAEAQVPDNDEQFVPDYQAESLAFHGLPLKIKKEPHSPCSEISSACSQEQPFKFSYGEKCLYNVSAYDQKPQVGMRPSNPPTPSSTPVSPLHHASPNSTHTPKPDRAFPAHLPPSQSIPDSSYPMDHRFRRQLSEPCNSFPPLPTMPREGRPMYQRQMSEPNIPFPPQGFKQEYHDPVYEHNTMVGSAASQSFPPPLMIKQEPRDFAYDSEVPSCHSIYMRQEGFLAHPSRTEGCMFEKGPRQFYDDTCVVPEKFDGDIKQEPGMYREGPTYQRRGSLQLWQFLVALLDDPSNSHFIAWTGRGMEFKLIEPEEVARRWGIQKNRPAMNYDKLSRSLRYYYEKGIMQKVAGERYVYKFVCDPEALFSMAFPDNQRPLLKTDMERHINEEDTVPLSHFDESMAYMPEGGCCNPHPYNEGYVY
# Procedure, shortened: as §1
# [11] = molecular target: T6, ERF (Homo sapiens, UniProt P50548 1-548); conditions: protein: recombinant; tags: N-terminal GST; dsDNA, one strand shown
# T6 sequence: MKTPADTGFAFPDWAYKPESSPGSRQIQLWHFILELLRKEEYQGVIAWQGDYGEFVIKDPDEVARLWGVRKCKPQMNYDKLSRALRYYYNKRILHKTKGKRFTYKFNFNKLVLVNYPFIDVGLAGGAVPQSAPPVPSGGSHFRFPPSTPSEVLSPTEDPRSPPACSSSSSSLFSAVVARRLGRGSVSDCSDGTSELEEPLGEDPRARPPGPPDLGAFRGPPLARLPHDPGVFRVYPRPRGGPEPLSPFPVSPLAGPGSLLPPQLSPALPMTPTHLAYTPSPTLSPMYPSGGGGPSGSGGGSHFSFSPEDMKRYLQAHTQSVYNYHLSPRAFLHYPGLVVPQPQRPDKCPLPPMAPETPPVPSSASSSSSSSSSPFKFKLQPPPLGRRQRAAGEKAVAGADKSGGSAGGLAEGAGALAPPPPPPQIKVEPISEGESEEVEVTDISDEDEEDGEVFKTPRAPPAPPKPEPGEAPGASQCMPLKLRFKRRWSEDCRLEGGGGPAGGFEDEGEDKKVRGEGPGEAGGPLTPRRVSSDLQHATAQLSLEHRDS
# Procedure, shortened: as §1
# [12] = molecular target: T7, ETV3L (Homo sapiens, UniProt Q6ZN32 1-361); conditions: protein: recombinant; tags: N-terminal GST; dsDNA, one strand shown
# T7 sequence: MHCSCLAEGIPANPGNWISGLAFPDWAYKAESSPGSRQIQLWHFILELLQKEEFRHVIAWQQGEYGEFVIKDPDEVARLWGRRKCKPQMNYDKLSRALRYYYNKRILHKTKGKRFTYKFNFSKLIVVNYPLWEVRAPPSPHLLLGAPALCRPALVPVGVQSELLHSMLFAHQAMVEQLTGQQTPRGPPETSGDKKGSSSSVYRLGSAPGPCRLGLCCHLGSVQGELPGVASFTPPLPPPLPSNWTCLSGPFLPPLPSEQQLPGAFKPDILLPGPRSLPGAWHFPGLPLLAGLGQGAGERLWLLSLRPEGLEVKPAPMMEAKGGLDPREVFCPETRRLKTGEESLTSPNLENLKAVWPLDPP
# Procedure, shortened: as §1
# [13] = molecular target: T8, ETS2 (Homo sapiens, UniProt P15036 1-469); conditions: protein: recombinant; tags: N-terminal GST; dsDNA, one strand shown
# T8 sequence: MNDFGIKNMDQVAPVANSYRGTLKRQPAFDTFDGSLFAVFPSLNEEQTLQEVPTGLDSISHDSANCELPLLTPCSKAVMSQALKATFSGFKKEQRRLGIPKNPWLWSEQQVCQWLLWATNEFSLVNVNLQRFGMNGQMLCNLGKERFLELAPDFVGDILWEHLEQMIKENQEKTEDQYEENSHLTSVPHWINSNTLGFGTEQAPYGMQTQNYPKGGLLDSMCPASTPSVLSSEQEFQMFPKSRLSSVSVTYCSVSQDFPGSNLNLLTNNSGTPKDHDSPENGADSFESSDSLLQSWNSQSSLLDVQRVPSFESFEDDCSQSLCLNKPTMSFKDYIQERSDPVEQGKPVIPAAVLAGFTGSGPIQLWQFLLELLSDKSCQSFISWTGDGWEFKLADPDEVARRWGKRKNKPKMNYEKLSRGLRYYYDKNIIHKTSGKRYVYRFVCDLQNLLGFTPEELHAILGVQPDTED
# Procedure, shortened: as §1
# [14] = molecular target: T9, SPDEF (Homo sapiens, UniProt O95238 1-335); conditions: protein: recombinant; tags: N-terminal GST; dsDNA, one strand shown
# T9 sequence: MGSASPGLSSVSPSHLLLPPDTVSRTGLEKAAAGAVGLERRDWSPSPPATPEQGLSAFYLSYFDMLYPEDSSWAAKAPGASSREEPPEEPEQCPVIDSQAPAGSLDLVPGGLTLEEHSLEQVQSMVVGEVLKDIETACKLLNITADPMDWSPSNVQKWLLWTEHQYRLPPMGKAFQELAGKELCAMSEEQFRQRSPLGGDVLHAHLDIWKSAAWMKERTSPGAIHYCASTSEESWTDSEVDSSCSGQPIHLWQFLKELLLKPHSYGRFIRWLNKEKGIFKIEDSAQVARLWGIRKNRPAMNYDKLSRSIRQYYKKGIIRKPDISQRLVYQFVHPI
# Procedure, shortened: as §1
# [15] = molecular target: T10, ETV7 (Homo sapiens, UniProt Q9Y603 1-341); conditions: protein: recombinant; tags: N-terminal GST; dsDNA, one strand shown
# T10 sequence: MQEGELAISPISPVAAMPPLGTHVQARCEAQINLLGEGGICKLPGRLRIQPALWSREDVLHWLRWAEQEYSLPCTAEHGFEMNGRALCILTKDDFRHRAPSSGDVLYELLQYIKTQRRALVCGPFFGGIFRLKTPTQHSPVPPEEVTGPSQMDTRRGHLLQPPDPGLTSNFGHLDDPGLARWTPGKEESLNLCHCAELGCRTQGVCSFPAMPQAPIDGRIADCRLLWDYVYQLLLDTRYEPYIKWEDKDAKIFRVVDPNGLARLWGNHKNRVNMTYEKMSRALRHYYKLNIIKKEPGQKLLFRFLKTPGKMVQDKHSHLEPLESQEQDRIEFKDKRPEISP
# Procedure, shortened: as §1
# [16] = molecular target: T11, ELF5 (Homo sapiens, UniProt Q9UKW6-2 1-255); conditions: protein: recombinant; tags: N-terminal GST; dsDNA, one strand shown
# T11 sequence: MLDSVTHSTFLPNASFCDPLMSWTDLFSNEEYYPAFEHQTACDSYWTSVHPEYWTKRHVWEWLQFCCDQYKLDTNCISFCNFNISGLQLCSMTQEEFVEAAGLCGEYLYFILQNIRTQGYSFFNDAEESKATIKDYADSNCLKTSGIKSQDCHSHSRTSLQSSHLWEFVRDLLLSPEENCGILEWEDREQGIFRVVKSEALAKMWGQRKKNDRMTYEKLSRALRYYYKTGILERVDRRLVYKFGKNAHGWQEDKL
# Procedure, shortened: as §1
# [17] = molecular target: T12, ETV3 (Homo sapiens, UniProt P41162-2 1-143); conditions: protein: recombinant; tags: N-terminal GST; dsDNA, one strand shown
# T12 sequence: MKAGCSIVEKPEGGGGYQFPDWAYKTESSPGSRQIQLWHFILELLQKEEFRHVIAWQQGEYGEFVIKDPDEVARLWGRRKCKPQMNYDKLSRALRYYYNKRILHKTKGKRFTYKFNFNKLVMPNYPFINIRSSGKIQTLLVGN
# Procedure, shortened: as §1
# [18] = molecular target: ETV6 (Homo sapiens, UniProt P41212 1-452); conditions: protein: recombinant; tags: N-terminal GST; dsDNA, one strand shown
# Sequence of ETV6 (P41212 whole entry): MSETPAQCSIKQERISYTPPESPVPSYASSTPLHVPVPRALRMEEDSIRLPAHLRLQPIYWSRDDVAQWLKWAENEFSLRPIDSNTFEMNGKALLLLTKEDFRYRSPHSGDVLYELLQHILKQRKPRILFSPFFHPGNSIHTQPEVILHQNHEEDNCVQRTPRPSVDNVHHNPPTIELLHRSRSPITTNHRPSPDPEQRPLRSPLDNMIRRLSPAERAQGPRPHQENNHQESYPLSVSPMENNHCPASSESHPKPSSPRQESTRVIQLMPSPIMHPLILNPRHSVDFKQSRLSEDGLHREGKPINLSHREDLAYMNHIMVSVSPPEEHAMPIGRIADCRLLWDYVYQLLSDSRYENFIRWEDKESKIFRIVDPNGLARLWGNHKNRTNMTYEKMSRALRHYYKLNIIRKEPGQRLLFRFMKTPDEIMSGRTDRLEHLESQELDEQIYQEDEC
# Procedure, shortened: as §1
sequence,measurement,setting,value
GCTTTA,binding signal,[1],"1.04 fold enrichment (6-mer frequency, TF over GST control)"
same,binding signal,[2],"1.06 fold enrichment (6-mer frequency, TF over GST control)"
same,binding signal,[3],"1.25 fold enrichment (6-mer frequency, TF over GST control)"
same,binding signal,[4],"1.13 fold enrichment (6-mer frequency, TF over GST control)"
same,binding signal,[5],"1.14 fold enrichment (6-mer frequency, TF over GST control)"
same,binding signal,[6],"1.2 fold enrichment (6-mer frequency, TF over GST control)"
same,binding signal,[7],"1.16 fold enrichment (6-mer frequency, TF over GST control)"
same,binding signal,[8],"1.13 fold enrichment (6-mer frequency, TF over GST control)"
same,binding signal,[9],"1.81 fold enrichment (6-mer frequency, TF over GST control)"
same,binding signal,[10],"1.06 fold enrichment (6-mer frequency, TF over GST control)"
same,binding signal,[11],"1.25 fold enrichment (6-mer frequency, TF over GST control)"
same,binding signal,[12],"1.15 fold enrichment (6-mer frequency, TF over GST control)"
same,binding signal,[13],"1.2 fold enrichment (6-mer frequency, TF over GST control)"
same,binding signal,[14],"1.06 fold enrichment (6-mer frequency, TF over GST control)"
same,binding signal,[15],"1.19 fold enrichment (6-mer frequency, TF over GST control)"
same,binding signal,[16],"1.08 fold enrichment (6-mer frequency, TF over GST control)"
same,binding signal,[17],"1.13 fold enrichment (6-mer frequency, TF over GST control)"
same,binding signal,[18],"1.1 fold enrichment (6-mer frequency, TF over GST control)"
